The values that follow come from PubChem BioAssay (NCATS).

For assay [1], the target named is Tumor susceptibility gene 101 protein (Homo sapiens) (UniProt Q99816). The assay can be described thus: qHTS Assay for Iinhibitors of HIV-1 Budding by Blocking the Interaction of PTAP/TSG101: Hit Validation (AID 651600). Further: potency means the concentration at half of the fitted maximal effect; nearly all actives have a fitted effect of over 70% in size. In a few lines:
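Displacement of a FITC-labeled PTAP-motif peptide (50 nM) from the Tsg101 binding domain (10 uM) was monitored by fluorescence polarization after a 20 min room-temperature incubation.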

The target of assay [2] is Rap guanine nucleotide exchange factor 3 (Homo sapiens) (UniProt O95398). The assay can be described thus: Confirmatory qHTS for antagonist of cAMP-regulated guanine nucleotide exchange factor 3 (EPAC1) (AID 1645880). Further: nearly all actives have a fitted effect of over 55% in size. Further: potency means the concentration at half of the fitted maximal effect.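 On activity, negative = inhibition: plate controls were DMSO only for no effect and full effect of the ATA control for full effect.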 As to conditions: EPAC1 Rap1B-BODIPY-GDP exchange, fluorescence; activity, negative = inhibition: at 115 µM (top of the series). In short, it runs like this: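 Nucleotide exchange uses 100 nM EPAC1, 250 nM RAP1B-BODIPY-GDP and 50 uM GDP, with compounds in a concentration-titration series. After 5 min at room temperature, fluorescence (480 nm ex/540 nm em) is read every 5 min for 30 min. Data are normalized to control ATA and DMSO.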
Chain of Rap guanine nucleotide exchange factor 3 (Homo sapiens) (O95398 whole entry, looked up): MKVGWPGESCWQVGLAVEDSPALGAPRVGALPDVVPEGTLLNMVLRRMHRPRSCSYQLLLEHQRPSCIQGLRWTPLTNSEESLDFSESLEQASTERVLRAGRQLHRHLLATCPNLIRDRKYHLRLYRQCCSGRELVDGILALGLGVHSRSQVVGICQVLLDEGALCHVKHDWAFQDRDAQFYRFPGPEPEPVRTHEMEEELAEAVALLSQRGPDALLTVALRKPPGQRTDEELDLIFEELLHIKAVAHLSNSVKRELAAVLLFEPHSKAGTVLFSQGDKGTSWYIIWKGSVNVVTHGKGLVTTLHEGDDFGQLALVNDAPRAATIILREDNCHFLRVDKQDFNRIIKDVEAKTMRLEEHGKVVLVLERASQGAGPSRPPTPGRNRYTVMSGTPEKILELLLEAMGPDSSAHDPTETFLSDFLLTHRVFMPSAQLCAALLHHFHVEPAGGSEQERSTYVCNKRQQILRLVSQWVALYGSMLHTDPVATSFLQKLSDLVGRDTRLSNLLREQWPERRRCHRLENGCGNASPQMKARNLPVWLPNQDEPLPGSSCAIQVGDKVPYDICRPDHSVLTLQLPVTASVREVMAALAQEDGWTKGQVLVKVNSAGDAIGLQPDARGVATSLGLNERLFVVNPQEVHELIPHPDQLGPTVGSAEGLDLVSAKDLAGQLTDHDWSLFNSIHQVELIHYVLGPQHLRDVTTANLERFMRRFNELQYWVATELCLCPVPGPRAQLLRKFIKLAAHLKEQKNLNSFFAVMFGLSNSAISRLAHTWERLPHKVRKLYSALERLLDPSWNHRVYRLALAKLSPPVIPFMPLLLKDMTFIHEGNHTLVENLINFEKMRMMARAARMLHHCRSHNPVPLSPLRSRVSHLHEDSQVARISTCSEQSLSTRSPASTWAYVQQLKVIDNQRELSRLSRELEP
(In general: In qHTS, concentration-response curves come from the screen itself.)

For assay [3] the target is unchanged. Nature of the assay: Confirmatory qHTS for agonist of cAMP-regulated guanine nucleotide exchange factor 3 (EPAC1) (AID 1645881). Further: nearly all actives have a fitted effect of over 75% in size. Further: potency means the concentration at half of the fitted maximal effect.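 On activation: EPAC1 catalysed release of BODIPY-GDP from Rap1B seen as fluorescence loss; 100% = effect of cAMP agonist control.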
In assay [4] the target is Rap guanine nucleotide exchange factor 4 (Homo sapiens) (UniProt Q8WZA2). Nature of the assay: Confirmatory qHTS for agonist of cAMP-regulated guanine nucleotide exchange factor 4 (EPAC2) (AID 1645884). Further: nearly all actives have a fitted effect of over 65% in size. Further: potency means the concentration at half of the fitted maximal effect.
Chain of Rap guanine nucleotide exchange factor 4 (Homo sapiens) (Q8WZA2 whole entry, looked up): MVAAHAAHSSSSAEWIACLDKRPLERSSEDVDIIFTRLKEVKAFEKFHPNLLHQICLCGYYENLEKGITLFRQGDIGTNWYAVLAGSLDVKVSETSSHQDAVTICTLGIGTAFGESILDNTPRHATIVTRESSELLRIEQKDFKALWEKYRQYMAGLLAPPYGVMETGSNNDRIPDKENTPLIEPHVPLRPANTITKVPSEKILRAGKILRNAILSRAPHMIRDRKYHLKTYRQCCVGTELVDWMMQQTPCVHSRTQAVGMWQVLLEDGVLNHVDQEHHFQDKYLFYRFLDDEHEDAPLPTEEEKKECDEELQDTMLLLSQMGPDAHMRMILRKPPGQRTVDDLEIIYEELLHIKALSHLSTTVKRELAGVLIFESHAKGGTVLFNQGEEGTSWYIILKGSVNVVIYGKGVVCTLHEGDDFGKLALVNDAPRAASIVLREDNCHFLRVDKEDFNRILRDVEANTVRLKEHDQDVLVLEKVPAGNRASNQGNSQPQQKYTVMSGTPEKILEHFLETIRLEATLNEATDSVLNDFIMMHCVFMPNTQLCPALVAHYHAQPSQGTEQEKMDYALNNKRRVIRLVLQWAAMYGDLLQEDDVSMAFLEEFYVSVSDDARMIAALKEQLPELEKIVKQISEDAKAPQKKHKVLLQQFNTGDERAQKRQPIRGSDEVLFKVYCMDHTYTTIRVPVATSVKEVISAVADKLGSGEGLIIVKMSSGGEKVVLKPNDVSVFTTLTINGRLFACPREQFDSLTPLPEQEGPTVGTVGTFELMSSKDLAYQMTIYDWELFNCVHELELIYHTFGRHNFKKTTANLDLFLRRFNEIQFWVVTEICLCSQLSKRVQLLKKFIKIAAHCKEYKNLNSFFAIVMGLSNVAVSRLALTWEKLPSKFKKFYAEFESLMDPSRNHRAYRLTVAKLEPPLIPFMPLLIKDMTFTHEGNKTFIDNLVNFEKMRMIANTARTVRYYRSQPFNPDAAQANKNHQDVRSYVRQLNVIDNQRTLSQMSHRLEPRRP
The target is the same in assay [5]. Nature of the assay: Confirmatory qHTS for antagonist of cAMP-regulated guanine nucleotide exchange factor 4 (EPAC2) (AID 1645885). Further: nearly all actives have a fitted effect of over 25% in size. Further: potency means the concentration at half of the fitted maximal effect. On activity change, negative = inhibition: on the % scale 0 is the no-effect control and ±100 the full control effect.
The target in assay [6] is Rap guanine nucleotide exchange factor 3 (Homo sapiens) (UniProt O95398). The assay can be described thus: Counterscreen qHTS for antagonist of cAMP-regulated guanine nucleotide exchange factor 3 (EPAC1) (AID 1645888).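 Further: fluorescence loss as bound BODIPY-GDP is released from Rap1B; % of control where 0% means no effect.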 In a few lines: (§1)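 Rap1B-BODIPY-GDP 250 nM + GDP 50 uM; cpds 7-pt, final 9.74 nM–152 uM (activator mode) or from 7.32 nM upwards (inhibitor mode); RT; FI 480/540 nm at 5 and 30 min, then ± cAMP, reread.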
In general terms: A counterscreen serves to expose hits that act by an unwanted route or on another target.

For assay [7] the target is unchanged. Nature of the assay: Counterscreen qHTS for agonist of cAMP-regulated guanine nucleotide exchange factor 3 (EPAC1) (AID 1645889). Further: nearly all actives have a fitted effect of over 40% in size. Further: potency means the concentration at half of the fitted maximal effect. On activation: % of control where 0% means no effect. In short, it runs like this: as §1
Assay [8] can be described thus: qHTS for Inhibitors of the vitamin D receptor (VDR): Hit Validation using a Texas Red Assay (AID 602201). Further: potency means the concentration at half of the fitted maximal effect. In a few lines:
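After a 2-hour room-temperature incubation, polarization of Texas-Red emission was read (Ex 595 nm/Em 615 nm). Final mix contained 7 nM Texas Red, 1.5 uM VDR-LBD and LG19078.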

Assay [9] addresses Tyrosyl-DNA phosphodiesterase 1 (Homo sapiens) (UniProt Q9NUW8). The assay can be described thus: Confirmation Assay for Inhibitors of Tyrosyl-DNA Phosphodiesterase (TDP1) (AID 489007). Further: potency means the concentration at half of the fitted maximal effect; nearly all actives have a fitted effect of over 40% in size. The settings on record: recombinant human TDP1 enzymatic activity, dose-response. In a few lines:
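Recombinant human Tdp1 (1 nM final), expressed in E. coli, preincubated 15 min with compound. Then 15 nM 5'-biotin/3'-phosphotyrosine-FITC DNA substrate added for 5 min at room temperature. AlphaScreen beads (10 ug/ml) added for 10 min; cleavage gives signal loss.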

Assay [10] deals with Lysosomal acid glucosylceramidase (Homo sapiens) (UniProt P04062). Nature of the assay: Glucocerebrosidase-p2 (AID 348; in the data active means potency below about 10 µM; further: potency means the concentration at half of the fitted maximal effect). As to conditions: purified GBA, blue fluorogenic substrate, 40 min. In a few lines:
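Compounds titrated from 0.6 nM upwards against 0.2 nM enzyme in pH 5.9 citric acid/KH2PO4, taurocholate, tween-20; blue fluorogenic substrate 80 uM, 40 min room temperature, stopped and read Ex 365/Em 440 for AC50.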

Assay [11] can be described thus: AP1 Signaling Pathway (AID 357; active means well fitted curve in either direction with a large enough effect, not every such curve was filed as active;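 further: ME-180 reporter cells stimulated with EGF at its EC50 level; on the % scale 0 is the no-effect control and ±100 the full control effect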). As to conditions: ME-180 AP-1-bla reporter, EGF-induced, beta-lactamase ratio, 5 h; at 7.69 µM (top of the series) unless noted. In a few lines: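 Titration-series screen for positive or negative modulators of EC50 EGF-induced signaling in ME-180 cells carrying an AP-1-driven beta-lactamase reporter. After 5 hours at 37 degrees Celsius, CCF4 460nm/530nm emission ratio gave %Activity; AC50 values derived.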

Assay [12] has as its target Cytochrome P450 1A2 (Homo sapiens) (UniProt P05177). Nature of the assay: p450-cyp1a2 (AID 410; calls by dose curve; further: potency means the concentration at half of the fitted maximal effect). In short, it runs like this:
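20nM CYP1A2 with 100uM Luciferin-ME (at Km) in 100mM KPO4; compound preincubated 10 min, NADPH regeneration added, 60 min at room temperature. Luciferin quantified by luminescence after detection reagent; normalized to 57 uM furafylline.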

Assay [13] in a line: Stat Signaling Pathway (AID 446; active means well fitted curve in either direction with a large enough effect, not every such curve was filed as active;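 further: ME-180 cervical cancer cells given 40 pM IL-6 alongside compound; SIE-controlled beta-lactamase reporter measured as 460/530 nm FRET emission ratio; on the % scale 0 is the no-effect control and ±100 the full control effect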). In a few lines: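 Reporter line: ME-180 cervical carcinoma, SIE-beta-lactamase. Treatment: compound with 40 pM IL-6, 5 hrs, 37 C, in low-serum OPTI-MEM with 10 mM HEPES pH 7.3. Detection: 460/530 nm fluorescence.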
The target in assay [14] is Glucocorticoid receptor (Homo sapiens) (UniProt P04150). The assay can be described thus: GR-GFP Redistribution (AID 450;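 active means compounds whose dose series gives a full or clear partial fitted curve of increased nuclear translocation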; further: potency means the concentration at half of the fitted maximal effect). As to conditions: U2OS GR-GFP nuclear translocation, laser cytometry, 2 h.
Chain of Glucocorticoid receptor (Homo sapiens) (P04150 whole entry, looked up, the tested form may be a part): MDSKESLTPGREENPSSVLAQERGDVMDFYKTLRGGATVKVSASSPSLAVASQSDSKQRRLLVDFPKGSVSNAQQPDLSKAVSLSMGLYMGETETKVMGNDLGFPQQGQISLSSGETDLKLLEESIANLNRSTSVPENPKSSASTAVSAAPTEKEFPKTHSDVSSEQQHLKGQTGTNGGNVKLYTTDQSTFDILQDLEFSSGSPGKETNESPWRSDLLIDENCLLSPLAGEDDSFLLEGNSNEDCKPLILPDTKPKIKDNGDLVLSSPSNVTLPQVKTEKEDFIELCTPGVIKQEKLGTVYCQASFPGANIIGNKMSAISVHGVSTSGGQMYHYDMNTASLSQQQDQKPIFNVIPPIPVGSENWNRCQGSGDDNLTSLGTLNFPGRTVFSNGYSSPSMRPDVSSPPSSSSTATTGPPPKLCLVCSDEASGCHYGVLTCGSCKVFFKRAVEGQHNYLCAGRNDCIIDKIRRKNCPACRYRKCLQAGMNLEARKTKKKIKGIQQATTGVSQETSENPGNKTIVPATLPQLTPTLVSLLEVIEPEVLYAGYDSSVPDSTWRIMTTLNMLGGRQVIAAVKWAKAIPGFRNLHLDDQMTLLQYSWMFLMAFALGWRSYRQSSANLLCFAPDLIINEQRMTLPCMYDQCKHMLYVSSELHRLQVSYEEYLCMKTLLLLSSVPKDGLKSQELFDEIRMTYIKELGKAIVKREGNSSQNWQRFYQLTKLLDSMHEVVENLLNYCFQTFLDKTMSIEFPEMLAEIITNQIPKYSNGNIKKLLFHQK
For assay [15] the target is unchanged. The assay can be described thus: GR-EFC Redistribution (AID 451; calls by dose curve; further: potency means the concentration at half of the fitted maximal effect). As to conditions: CHO-K1 GR-EFC translocation, beta-gal luminescence, 2 h. In a few lines: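 Translocation of GR-ED fusion to nuclear EA restores b-gal, read by luminescence after 1 h room-temperature detection. Engineered CHO-K1 biosensor cells, 1,000/well, exposed 2 h at 37 C to titrations up to 46 uM final.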

Assay [16] addresses Mitogen-activated protein kinase 10 (Mus musculus) (UniProt Q61831). Nature of the assay: JNK3 AlphaScreen Assay (AID 530; active means well fitted curve in either direction with a large enough effect, not every such curve was filed as active;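 further: kinase came from lysate of stimulated human HepG2 cells; signal reports phosphorylation of biotinylated GST-cJun 1-79 at Ser73 with 10 µM ATP; on the % scale 0 is the no-effect control and ±100 the full control effect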). In a few lines:
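Compound titrations were preincubated 15 minutes at room temperature with substrate, antibody and pre-activated JNK3-containing HepG2 lysate. Reactions were started with 10 uM ATP and stopped with EDTA-containing bead buffer for AlphaScreen detection.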

The target of assay [17] is 3',5'-cyclic-AMP phosphodiesterase 4B (Homo sapiens) (UniProt Q07343). Nature of the assay: qHTS Assay for Inhibitors of PDE-IV (AID 607; active means well fitted activation curve with a large enough effect in the main read-out, with a control signal flat, not every such curve was filed as active; further: % of control where 0% means no effect). In a few lines:
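Cell-based read-out of cAMP via a modified cyclic nucleotide-gated channel and membrane potential dye (535/590 nm) in HEK293 cells expressing PDE4 endogenously. Compounds tested up to 22.9 uM final; 100 uM RO 20-1724 reference.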

The target of assay [18] is Cytochrome P450 2D6 (Homo sapiens) (UniProt P10635). The assay can be described thus: qHTS Assay for Inhibitors and Substrates of Cytochrome P450 2D6 (AID 891). Further: potency means the concentration at half of the fitted maximal effect; nearly all actives have a fitted effect of over 60% in size. In a few lines: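 Human CYP2D6 (5 nM) with 30 uM Luciferin-ME EGE (at Km) in 100 mM KPO4, compound preincubated 10 min, then NADPH regeneration system for 60 min at room temperature. Luciferin read by luminescence; normalized to 1.43 uM quinidine.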
Chain of Cytochrome P450 2D6 (Homo sapiens) (P10635 whole entry, looked up): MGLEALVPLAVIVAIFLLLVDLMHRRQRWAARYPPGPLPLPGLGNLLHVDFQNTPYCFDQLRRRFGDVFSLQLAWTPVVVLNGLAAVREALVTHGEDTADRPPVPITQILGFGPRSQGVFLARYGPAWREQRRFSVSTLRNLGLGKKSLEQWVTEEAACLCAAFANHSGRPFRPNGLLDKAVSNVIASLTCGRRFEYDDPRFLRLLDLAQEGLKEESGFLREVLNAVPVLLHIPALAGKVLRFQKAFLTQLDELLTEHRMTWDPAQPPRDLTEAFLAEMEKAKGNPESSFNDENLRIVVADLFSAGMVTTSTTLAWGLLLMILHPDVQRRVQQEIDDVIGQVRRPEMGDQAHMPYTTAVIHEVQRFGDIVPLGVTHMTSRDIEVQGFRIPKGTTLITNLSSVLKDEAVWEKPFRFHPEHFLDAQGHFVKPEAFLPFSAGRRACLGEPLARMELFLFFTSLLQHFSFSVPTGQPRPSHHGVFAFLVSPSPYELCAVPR

Assay [19] has as its target Cytochrome P450 2C19 (Homo sapiens) (UniProt P33261). The assay can be described thus: qHTS Assay for Inhibitors and Substrates of Cytochrome P450 2C19 (AID 899). Further: potency means the concentration at half of the fitted maximal effect; nearly all actives have a fitted effect of over 60% in size. In short, it runs like this: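 5nM enzyme + 10uM Luciferin-H EGE (=KM), 50mM KPO4; cpd pin-transferred, 10 min 37C; NADPH regen, 60 min 37C; stopped w/ luciferin detection reagent, 20 min; luminescence. Normalized to 57uM ketoconazole (AC100).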

A number with no mark means an inactive call. Inconclusive results are not listed. Active and inactive are the calls of the source. Unless noted, the call rests on the fitted dose curve; in most records, active means well fitted curve in the direction sought with a large enough effect; inconclusive means small, poorly fitted or top-dose-only effect, or another doubt; inactive means no such curve, though single readings can be large; an effect the other way counts as inactive or inconclusive. Where only a bound is given, the exact number is not on record here.

Chain of Tumor susceptibility gene 101 protein (Homo sapiens) (Q99816 whole entry, looked up, the tested form may be a part): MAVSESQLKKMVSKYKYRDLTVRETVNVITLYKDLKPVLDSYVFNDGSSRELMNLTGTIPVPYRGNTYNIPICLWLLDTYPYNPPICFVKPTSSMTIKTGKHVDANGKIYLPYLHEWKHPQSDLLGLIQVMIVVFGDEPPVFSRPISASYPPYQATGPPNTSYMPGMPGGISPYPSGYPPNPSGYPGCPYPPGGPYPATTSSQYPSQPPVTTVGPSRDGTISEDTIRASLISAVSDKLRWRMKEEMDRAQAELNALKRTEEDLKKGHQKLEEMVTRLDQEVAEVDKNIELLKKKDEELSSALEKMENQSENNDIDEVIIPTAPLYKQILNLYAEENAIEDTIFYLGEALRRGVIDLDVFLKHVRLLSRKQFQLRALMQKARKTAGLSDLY
Chain of Tyrosyl-DNA phosphodiesterase 1 (Homo sapiens) (Q9NUW8 whole entry, looked up): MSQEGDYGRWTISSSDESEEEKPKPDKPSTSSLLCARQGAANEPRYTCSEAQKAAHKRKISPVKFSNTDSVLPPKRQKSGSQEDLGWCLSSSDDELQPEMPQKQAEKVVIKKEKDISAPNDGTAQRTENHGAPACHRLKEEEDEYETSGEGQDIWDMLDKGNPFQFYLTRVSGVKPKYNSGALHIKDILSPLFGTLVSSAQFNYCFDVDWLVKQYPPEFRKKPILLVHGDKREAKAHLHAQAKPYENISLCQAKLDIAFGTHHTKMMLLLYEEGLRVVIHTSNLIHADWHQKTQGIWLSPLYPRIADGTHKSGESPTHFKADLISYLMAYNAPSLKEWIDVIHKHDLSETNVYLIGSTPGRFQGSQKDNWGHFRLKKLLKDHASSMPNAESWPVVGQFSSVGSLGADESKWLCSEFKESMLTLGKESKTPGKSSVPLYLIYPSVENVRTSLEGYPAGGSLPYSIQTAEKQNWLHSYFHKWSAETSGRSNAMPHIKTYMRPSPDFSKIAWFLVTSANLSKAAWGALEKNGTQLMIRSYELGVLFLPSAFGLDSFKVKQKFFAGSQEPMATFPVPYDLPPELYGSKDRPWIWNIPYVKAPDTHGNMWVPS
Chain of Lysosomal acid glucosylceramidase (Homo sapiens) (P04062 whole entry, looked up): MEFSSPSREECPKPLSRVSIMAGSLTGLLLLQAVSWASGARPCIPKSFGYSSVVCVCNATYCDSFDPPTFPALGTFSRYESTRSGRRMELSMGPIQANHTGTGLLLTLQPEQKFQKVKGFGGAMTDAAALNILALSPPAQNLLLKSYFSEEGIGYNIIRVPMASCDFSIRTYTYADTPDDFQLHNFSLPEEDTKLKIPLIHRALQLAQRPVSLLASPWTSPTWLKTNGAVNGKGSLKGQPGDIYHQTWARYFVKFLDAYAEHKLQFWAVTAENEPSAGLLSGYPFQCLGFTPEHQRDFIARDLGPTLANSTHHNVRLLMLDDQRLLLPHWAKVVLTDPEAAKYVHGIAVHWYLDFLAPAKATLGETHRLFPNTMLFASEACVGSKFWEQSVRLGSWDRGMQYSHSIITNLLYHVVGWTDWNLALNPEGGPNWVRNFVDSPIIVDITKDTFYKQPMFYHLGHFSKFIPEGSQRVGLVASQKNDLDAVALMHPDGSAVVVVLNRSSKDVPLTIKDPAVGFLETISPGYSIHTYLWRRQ

On to `Cc1cccc(N2C(=O)c3cccc4c(N(C)CCO)ccc(c34)C2=O)c1`, for which the Potency was 3.66 µM (active) in [1], 89.1 µM (active) in assay [3], 100 µM (active) in assay [4] and 39.8 µM (active) in assay [7]. The Potency result in assay [2], in assay [5] and in assay [6] was “inactive” each time.
Take `O=S(=O)(Nc1cc2nc3ccccc3nc2n1Cc1ccccc1)c1ccc(Cl)cc1`: the Potency entry in assay [8], in assay [3], in assay [4], in assay [6] and in [7] was “inactive” in each case. The values for the Potency in [2] and in assay [5] were 9.53 µM (active) and 37.9 µM (active), respectively.
On to `CC1=NOC(=O)/C1=C\c1ccc(-c2ccc(Br)cc2)o1`, for which the Potency in assay [8] was 3.16 µM (active); in assay [2], 25.1 µM (active). The Potency entry in [3] and in assay [5] was “inactive” throughout. For the same compound, the activation in assay [4] is -0.7% [at 17.1 µM, percent relative to cAMP agonist control]; in [7] it was 11.6% [at 30.8 µM]. Besides, in assay [6], the activity change, negative = inhibition is -10.2% [at 30.8 µM].
Take `CSC1=NSC2=NC(=O)/C(=C\c3coc4ccccc4c3=O)C(=N)N12`: the Potency in assay [1] was 5.17 µM (active); in assay [3], 89.1 µM (active); in assay [4] it was 100 µM (active); in assay [5] it was 16.9 µM (active); in assay [7], 44.7 µM (active). The Potency entry in assay [2] and in [6] was “inactive” each time.
For `Fc1ccc(N2N=C(c3cccs3)CC2c2ccccc2)cc1` (configuration not stated), in assay [9], the Potency was 28.2 µM (active). Besides, the Potency result in assay [2], in [3], in assay [4], in [5] and in assay [6] was “inactive” each time.
On to `CC(C)=CCC1=C(OCC(=O)O)C(=O)c2ccccc2C1=O`, for which the Potency in assay [10] was above 11.4 µM; in assay [12], 0.501 µM (active); in [14], above 46 µM; in assay [15] it was above 9.22 µM; in [18] it was 3.16 µM (active); in assay [19] it was 1.26 µM (active). Besides, the Potency in assay [2] is 84.9 µM (active). The activity change, negative = inhibition in [11] was 18.8%; in [16] it was 15.2% [at 11.4 µM]. Besides, the call in assay [13] was inactive. For the same compound, the Potency result in assay [17], in assay [3], in assay [4], in assay [5] and in assay [6] was “inactive” in each case.
In the case of `Cc1ccc(/C(O)=C2/C(=O)C(=O)OC2c2ccc(Cl)cc2)cc1` (configuration not stated), the Potency was 7.08 µM (active) in [8] and 39.8 µM (active) in assay [2]. Besides, the Potency entry in assay [3] and in assay [5] was “inactive” throughout. Moreover, the activation in assay [4] is 1.22% [at 17.1 µM, percent relative to cAMP agonist control]; in assay [7], 5.06% [at 30.8 µM]. Moreover, the activity change, negative = inhibition in assay [6] is -12.7% [at 30.8 µM].
`CCOC(=O)COc1ccc(Br)cc1/C=C/c1[nH]c(=O)[nH]c(=O)c1[N+](=O)[O-]`: the Potency entry in assay [8], in assay [3], in assay [4], in [5] and in assay [6] was “inactive” in each case. Moreover, the Potency in assay [2] is 7.57 µM (active).
